From ChEMBL document CHEMBL3988442, “University of Dundee, Small-Polar-MMV Screening Library” (2021)
About 13,000 (27%) of roughly 48,000 compounds showed an effect of 50% or more. The list shows a part of the results.

The molecules below were run on Wolbachia pipientis (assay: Anti-Wolbachia Cell-Based Screen). Conditions: 5 µM.
Type: functional
Parameters: scale not given: in the data most compounds retested in dose-response had high values

| Compound | Percent Effect [%] |
| --- | --- |
| Cc1nc(C)c(CC(=O)N2CCN(CC(C)C)CC2)c(=O)[nH]1 | -15.6 |
| Nc1cnc(-c2cccc3c2CCNC3)cn1 | 7.253 |
| CCc1nnc(CN(C)C(=O)CN2CC(c3ccccc3)CC2=O)o1 (stereo unspecified) | 5.104 |
| CCN1C[C@H]2N(c3ncccn3)CCC[C@@]2(C(=O)NCC2CC2)C1 | 121.2 |
| Cc1cccc(CN2C[C@H]3CC[C@@H]2CN(Cc2[nH]cnc2C)C3)n1 | -2.11 |
| CCS(=O)(=O)NC[C@]12COC[C@H]1CN(Cc1ccncc1)C2.O=C(O)C(F)(F)F.O=C(O)C(F)(F)F | -4.372 |
| CC(=O)N1C[C@H]2CNC[C@@]2(C(=O)NCCNc2ccncc2C)C1 | -5.626 |
| Cc1ccc(-c2ccnc3cc(CC(=O)N4CCN(C)CC4)nn23)cc1 | 99.35 |
| O=C(Cc1csc(-c2ccco2)n1)N1CCN(CCO)CC1 | 5.506 |
| NCC1(c2cccc(C(F)(F)F)c2)CCCC1 | -13.69 |
| O=C(N[C@H]1CN2CCC1CC2)c1cc(Cn2cnc3ccccc32)[nH]n1 | -21.06 |
| Cc1ccc(N2C[C@@H]3CN(Cc4csc(C)n4)CCO[C@@H]3C2)nn1.O=C(O)C(F)(F)F.O=C(O)C(F)(F)F | 2.819 |
| O=C(C1CCCC1)N1C[C@@H]2CCNC[C@@H]21 | -32.69 |
| O=S1(=O)NCC2(CCN(Cc3ccc(Cl)s3)C2)Oc2ncccc21 (stereo unspecified) | 120.8 |
| Cn1cc(CN2C[C@@H]3OCCN(c4ncccn4)[C@@H]3C2)cn1.O=C(O)C(F)(F)F.O=C(O)C(F)(F)F | 9.697 |
| CC(Cn1cccn1)NCc1csc(-c2cccs2)n1 (stereo unspecified) | 1.256 |
| O=C(O)C(F)(F)F.c1ccc(NC[C@@H]2CCC[C@@H]3CN(Cc4cccnc4)C[C@@H]32)nc1 | 90.18 |
| O=C(COc1cccc(F)c1)N1C[C@@H](O)[C@H](N2CCCC2)C1 | -2.251 |
| CC(C)N1[C@H](Cn2cncn2)C[C@@H]2CN(c3ncccn3)CC[C@@H]21.O=C(O)C(F)(F)F | 2.319 |
| O=C(O)C(F)(F)F.O=C(O)[C@]12CCCN(C3CCOC3)C[C@H]1CN(c1ncccn1)C2 (stereo partly specified) | 103.8 |
| COc1cccc(C2=CCN(CCN3CCCC3=O)CC2)c1 | -10.09 |
| CC(Cn1cccn1)NCCS(=O)(=O)c1ccccc1 (stereo unspecified) | -1.056 |
| CC(Cn1cncn1)NCc1ccc2nonc2c1 (stereo unspecified) | -26.41 |
| Cl.N#CC1(C(=O)NCC2CCC3(CCNCC3)O2)CC1 (stereo unspecified) | -12.24 |
| Cc1cc(NC2CC3(CCN(Cc4csc(C)n4)C3)C2)ncn1 (stereo unspecified) | 114 |
| CN1CCCC(Cc2cncc(Br)c2)CC1 (stereo unspecified) | -8.172 |

| Compound | Percent Effect [%] |
| --- | --- |
| O=C(O)C(F)(F)F.c1cnc(NC[C@@H]2CCC[C@@H]3CN(Cc4csnn4)C[C@@H]32)nc1 | 17.75 |
| Cc1cc(N2CCN3CCCCC3C2)n2nc(C)c(C)c2n1 (stereo unspecified) | 11.68 |
| NC1(c2nc(-c3cccs3)cc(=O)[nH]2)CCCCC1 | -5.956 |
| c1cc(COC[C@@]23CCC[C@@H]2CN(C2CCOCC2)C3)ccn1 | 95.49 |
| CC(Cn1cccn1)NCc1csc2c1CCCC2 (stereo unspecified) | 12.25 |
| Cc1nc(O)cc(CN2CC=C(c3cnn(C(C)(C)C)c3)CC2)n1 | 6.105 |
| O=C(O)C(F)(F)F.c1cnc(N2CCO[C@H]3CN(Cc4csnn4)C[C@H]32)nc1 | -24.49 |
| COc1cccc(Cn2cc(C3=CCN(CCO)CC3)cn2)c1 | 104.2 |
| Cc1cc(NC2CC3(CCN(Cc4cscn4)C3)C2)ncn1 (stereo unspecified) | 115 |
| COc1c(Br)cc(Br)cc1CNC(C)Cn1cccn1 (stereo unspecified) | 3.191 |
| Cc1ccc(N2C[C@@H]3OCCN(CC4CC4)[C@@H]3C2)nn1.O=C(O)C(F)(F)F | 101.4 |
| O=C(Nc1ccccc1)C1=NOC2(CCCNC2)C1 (stereo unspecified) | -15.15 |
| O=C(O)C(F)(F)F.c1cnc(N2CCC3(CCN(CC4CCOC4)C3)CC2)nc1 (stereo unspecified) | -13.35 |
| N#Cc1cccc(C(=O)NS(=O)(=O)c2ccc(C#N)c(Cl)c2)c1 | -1.961 |
| Fc1cnc(N2CCO[C@H]3CN(CC4CCC4)C[C@H]32)nc1 | -20.13 |
| CNC(=O)[C@H]1C[C@@H]2CN(C(=O)c3ccncc3F)C[C@@H]2N1C | 2.311 |
| Cc1nc(CN2CCC3(C2)CN(C(=O)c2conc2C)C3)cs1 | 97.08 |
| CN(C)C(=O)c1ccc(-c2cccc3c2CCNC3)cc1 | 85.47 |
| CCCN1CCN(C(=O)Cc2cccnc2)[C@H]2CS(=O)(=O)C[C@H]21 | 0.3719 |
| c1ccc(C(Cn2cnnc2)N2CCOCC2)nc1 (stereo unspecified) | 9.343 |
| O=C(O)C(F)(F)F.O=C(O)C(F)(F)F.c1cc(CN2C[C@@H]3COC[C@]3(COCC3CC3)C2)ccn1 | 8.652 |
| CC(Cn1cncn1)NCCN1CCc2ccccc21 (stereo unspecified) | 1.288 |
| Cc1cc(C)c(CNc2nc3ccccc3cc2CO)c(=O)[nH]1 | 34.93 |
| COc1cccc(CC(=O)N2CCCSCC2CN2CCCC2)c1 (stereo unspecified) | 23.31 |
| NCC1(c2cccc(C(F)(F)F)c2)CCCCC1 | -7.297 |
| O=C(O)C(F)(F)F.c1ccc(NC[C@@H]2CCC[C@@H]3CN(Cc4cc[nH]n4)C[C@@H]32)nc1 | -6.028 |

| Compound | Percent Effect [%] |
| --- | --- |
| CN(C)[C@@H]1CN(C(=O)COc2cccc(F)c2)C[C@H]1O | 81.08 |
| Cn1nc(-c2cccs2)cc1[C@H]1CN2CC[C@H]1C[C@@H]2CN | -6.528 |
| COc1ccc(CC(=O)N2CCN(Cc3ccco3)C[C@@H]2C)cc1OC | 120.6 |
| COc1ncccc1CN1CC[C@H]2[C@H]1CCN2CCN(C)C.O=C(O)C(F)(F)F.O=C(O)C(F)(F)F.O=C(O)C(F)(F)F.O=C(O)C(F)(F)F | -2.708 |
| Cc1nnc([C@@H]2CC[C@@H]3[C@@H](CCN3Cc3ccccn3)O2)o1.O=C(O)C(F)(F)F.O=C(O)C(F)(F)F | -6.583 |
| O=C(NCC1CC1)[C@H]1C[C@@H]2[C@@H](C1)OCCN2Cc1cccnc1.O=C(O)C(F)(F)F.O=C(O)C(F)(F)F | 13.71 |
| Cc1cccc(CO[C@@H]2CC[C@H]3[C@H]2OCCN3Cc2nccs2)n1.O=C(O)C(F)(F)F.O=C(O)C(F)(F)F | -8.72 |
| O=C1[C@@H]2CCN(CC3CC3)C[C@@H]2OCCN1c1cccnc1 | -19.89 |
| O=C(O)C(F)(F)F.O=C(O)C(F)(F)F.c1cncc(OC[C@]23COC[C@H]2CN(C2CCC2)C3)c1 | 103 |
| C[C@@H]1CN(C2CCOCC2)C[C@]12CCN(c1cccnc1)C2=O.O=C(O)C(F)(F)F.O=C(O)C(F)(F)F | 17.85 |
| COc1ccc(C(=O)C2CCCN(Cc3ccc(C)o3)C2)c(OC)c1 (stereo unspecified) | -6.752 |
| CCS(=O)(=O)N1CCc2c(CN3CCOCC3)cncc2C1.Cl.Cl | 105.6 |
| O=C(O)C(F)(F)F.O=C(O)C(F)(F)F.c1cncc(OC[C@@]23CCC[C@@H]2CN(CC2CCOCC2)C3)c1 | 108.6 |
| CN(C)C(=O)N1CCC2(C1)CN(c1cccnc1)C(=O)CN2C (stereo unspecified) | 109.4 |
| CCn1cc(C2=CCN(CCCOc3ccccc3)CC2)cn1 | 20.1 |
| O=C(NC1CC(F)(F)C1)[C@]12COC[C@H]1CN(Cc1cccnc1)C2.O=C(O)C(F)(F)F.O=C(O)C(F)(F)F | 1.025 |
| C[C@@H]1CN(C2CCOC2)C[C@]12CCN(c1cccnc1)C2=O.O=C(O)C(F)(F)F.O=C(O)C(F)(F)F (stereo partly specified) | 8.884 |
| CC(C)OCCNC1(c2ccc(Cl)cc2)CCOCC1 | 3.7 |
| CC[C@H]1CN2CC[C@H]1C[C@@H]2CNC(=O)NC1CCCCC1 | -4.604 |
| Fc1cnc(N2CCO[C@H]3CN(CC4CCCCC4)C[C@H]32)nc1.O=C(O)C(F)(F)F | 110 |
| CC(=O)N1C[C@H]2CCCC(N3CCN(c4ncccn4)CC3)[C@H]2C1.O=C(O)C(F)(F)F.O=C(O)C(F)(F)F (stereo partly specified) | -9.605 |
| Cl.FC(F)CNc1cnc(C2CCNCC2)cn1 | 73.95 |
| CN1C[C@@H]2COC[C@]2(C(=O)NCc2cccs2)C1 | -12.7 |
| O=C(O)C(F)(F)F.O=C(O)C(F)(F)F.c1ccc(OC[C@]23COC[C@H]2CN(C2CCOCC2)C3)nc1 | 115.9 |
